Laboratory results: PubChem BioAssay AID1159580 (chemical genetic matrix, 2015)
The campaign covered roughly 5,500 compounds. About 2,000 (36%) were called active. Not shown: some 18% with an inconclusive outcome. The list shows a part of the results. Unmarked numbers belong to inactive results. No stated cut-off is given here; in the data, active means normalized growth mostly below about 0.91 (no sharp cut-off); inconclusive means no clear call, values can overlap the other calls; inactive means mostly above about 0.92.

Assay: chemical genetic growth profiling, strain panel (AID 1159580);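 further: tested at 20 µM; growth read once vehicle control cultures reached saturation at 30 °C; 1 = growth at the plate median or of vehicle wells; lower values mean less growth of the strain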
Details: S. cerevisiae deletion strains, growth OD
[1] = locus YAR019C, strain CDC15, active compounds read low
[2] = locus YBL105C, strain PKC1, active compounds read low
[3] = locus YBR135W, strain CKS1, active compounds read low
[4] = locus YBR136W, strain MEC1, active compounds read low
[5] = locus YBR160W, strain CDC28, active compounds read low
[6] = locus YDL017W, strain CDC7, active compounds read low
[7] = locus YDL028C, strain MPS1, active compounds read low
[8] = locus YDL101C, strain DUN1, active compounds read low
[9] = locus YDL108W, strain KIN28, active compounds read low
[10] = locus YDL132W, strain cdc53, active compounds read low
[11] = locus YDL214C, strain PRR2, active compounds read low
[12] = locus YDR052C, strain DBF4, active compounds read low
[13] = locus YDR054C, strain cdc34, active compounds read low
[14] = locus YDR226W, strain ADK1, active compounds read low
[15] = locus YDR477W, strain SNF1, active compounds read low
[16] = locus YER123W, strain YCK3, active compounds read low
[17] = locus YER133W, strain GLC7, active compounds read low
[18] = locus YFL009W, strain cdc4, active compounds read low
[19] = locus YFL029C, strain CAK1, active compounds read low
[20] = locus YFR003C, strain YPI1, active compounds read low
[21] = locus YFR019W, strain FAB1, active compounds read low
[22] = locus YFR028C, strain CDC14, active compounds read low
[23] = locus YGR040W, strain KSS1, active compounds read low
[24] = locus YGR052W, strain FMP48, active compounds read low
[25] = locus YGR092W, strain DBF2, active compounds read low
[26] = locus YHR030C, strain SLT2, active compounds read low
[27] = locus YHR079C, strain IRE1, active compounds read low
[28] = locus YHR082C, strain KSP1, active compounds read low
[29] = locus YHR205W, strain SCH9, active compounds read low
[30] = locus YIL147C, strain SLN1, active compounds read low
[31] = locus YJL095W, strain BCK1, active compounds read low
[32] = locus YJL128C, strain PBS2, active compounds read low
[33] = locus YJL157C, strain FAR1, active compounds read low
[34] = locus YJR016C, strain ILV3, active compounds read low
[35] = locus YJR066W, strain TOR1 (second series), active compounds read low
[36] = locus YJR066W, strain TOR1, active compounds read low
[37] = locus YKL048C, strain ELM1, active compounds read low
[38] = locus YKL067W, strain YNK1, active compounds read low
[39] = locus YKL101W, strain HSL1, active compounds read low
[40] = locus YKL193C, strain SDS22, active compounds read low
[41] = locus YKL203C, strain TOR2, active compounds read low
[42] = locus YLR113W, strain HOG1, active compounds read low
[43] = locus YLR133W, strain CKI1, active compounds read low
[44] = locus YLR403W, strain SFP1, active compounds read low
[45] = locus YML070W, strain DAK1, active compounds read low
[46] = locus YMR001C, strain CDC5, active compounds read low
[47] = locus YMR205C, strain PFK2 (second series), active compounds read low
[48] = locus YMR277W, strain FCP1, active compounds read low
[49] = locus YNL006W, strain LST8, active compounds read low
[50] = locus YNL020C, strain ARK1, active compounds read low
[51] = locus YNL161W, strain CBK1, active compounds read low
[52] = locus YNL183C, strain NPR1, active compounds read low
[53] = locus YNL207W, strain RIO2, active compounds read low
[54] = locus YNL222W, strain SSU72, active compounds read low
[55] = locus YNL307C, strain MCK1 (second series), active compounds read low
[56] = locus YOL078W, strain AVO1, active compounds read low
[57] = locus YOL136C, strain PFK27, active compounds read low
[58] = locus YOR061W, strain CKA2, active compounds read low
[59] = locus YOR119C, strain RIO1, active compounds read low
[60] = locus YOR231W, strain MKK1, active compounds read low
[61] = locus YOR329C, strain SCD5, active compounds read low
[62] = locus YPL031C, strain PHO85, active compounds read low
[63] = locus YPL153C, strain RAD53, active compounds read low
[64] = locus YPL204W, strain HRR25, active compounds read low
[65] = locus YPL209C, strain IPL1, active compounds read low
[66] = locus YPL256C, strain CLN2, active compounds read low
[67] = locus YPR025C, strain CCL1, active compounds read low
[68] = locus YPR106W, strain ISR1, active compounds read low
[69] = locus YPR111W, strain DBF20, active compounds read low
[70] = strain NNK1, active compounds read low
[71] = strain TSCII, active compounds read low
[72] = locus YJR075W, strain HOC1, active compounds read low
[73] = locus YMR263W, strain SAP30, active compounds read low
[74] = locus YMR307W, strain GAS1, active compounds read low
[75] = locus YNL153C, strain GIM3, active compounds read low
[76] = locus YPL241C, strain CIN2, active compounds read low

SMILES: O=C(/C=C/c1ccc(Cl)cc1)Nc1cccc(Cl)c1
- normalized growth [1]: 0.958
- normalized growth [2]: 0.948
- normalized growth [3]: 0.961
- normalized growth [4]: 0.961
- normalized growth [5]: 0.961
- normalized growth [6]: 0.949
- normalized growth [7]: 0.951
- normalized growth [8]: 0.973
- normalized growth [9]: 0.961
- normalized growth [10]: 0.962
- normalized growth [11]: 0.88
- normalized growth [12]: 0.952
- normalized growth [13]: 0.958
- normalized growth [14]: 0.95
- normalized growth [15]: 0.838
- normalized growth [16]: 0.631
- normalized growth [17]: 0.831
- normalized growth [18]: 0.963
- normalized growth [19]: 0.949
- normalized growth [20]: 0.953
- normalized growth [21]: 0.936
- normalized growth [22]: 0.968
- normalized growth [23]: 0.816
- normalized growth [24]: 0.819
- normalized growth [25]: 0.485
- normalized growth [26]: 0.846 (active)
- normalized growth [27]: 0.853
- normalized growth [28]: 0.875
- normalized growth [29]: 0.744
- normalized growth [30]: 0.96
- normalized growth [31]: 0.754
- normalized growth [32]: 0.919
- normalized growth [33]: 0.889
- normalized growth [34]: 0.965
- normalized growth [35]: 0.877
- normalized growth [36]: 0.831
- normalized growth [37]: 0.895
- normalized growth [38]: 0.876
- normalized growth [39]: 0.872
- normalized growth [40]: 0.956
- normalized growth [41]: 0.881
- normalized growth [42]: 0.816 (active)
- normalized growth [43]: 0.864
- normalized growth [44]: 0.774
- normalized growth [45]: 0.798
- normalized growth [46]: 0.96
- normalized growth [47]: 0.886
- normalized growth [48]: 0.957
- normalized growth [49]: 0.971
- normalized growth [50]: 0.883
- normalized growth [51]: 0.965
- normalized growth [52]: 0.796
- normalized growth [53]: 0.948
- normalized growth [54]: 0.961
- normalized growth [55]: 0.699
- normalized growth [56]: 0.938
- normalized growth [57]: 0.839
- normalized growth [58]: 0.857
- normalized growth [59]: 0.867
- normalized growth [60]: 0.837
- normalized growth [61]: 0.957
- normalized growth [62]: 0.835
- normalized growth [63]: 0.863
- normalized growth [64]: 0.822
- normalized growth [65]: 0.96
- normalized growth [66]: 0.862
- normalized growth [67]: 0.952
- normalized growth [68]: 0.944
- normalized growth [69]: 0.942
- normalized growth [70]: 0.96
- normalized growth [71]: 0.965

SMILES: C[N+](C)(C)CC#CCOC(=O)Nc1cccc(Cl)c1
- normalized growth (locus YAL040C, strain CLN3, active compounds read low): 0.998
- normalized growth (locus YDR363W, strain ESC2, active compounds read low): 0.987
- normalized growth (locus YER002W, strain NOP16, active compounds read low): 0.99
- normalized growth [72]: 0.952
- normalized growth [73]: 0.953
- normalized growth [74]: 0.985
- normalized growth (locus YNL128W, strain TEP1, active compounds read low): 0.966
- normalized growth [75]: 0.998
- normalized growth (locus YNL175C, strain NOP13, active compounds read low): 0.984
- normalized growth (locus YNL197C, strain WHI3, active compounds read low): 0.973
- normalized growth (locus YNL224C, strain SQS1, active compounds read low): 0.993
- normalized growth (locus YOR083W, strain WHI5 (second series), active compounds read low): 0.954
- normalized growth [76]: 0.998

SMILES: COC(=O)c1cc(OC)c(OC)cc1NC(=O)Nc1cc(Cl)cc(Cl)c1
- normalized growth (locus YAL013W, strain DEP1, active compounds read low): 0.991
- normalized growth (locus YBR229C, strain ROT2, active compounds read low): 0.998
- normalized growth [8]: 1.02
- normalized growth (locus YDL134C, strain PPH21, active compounds read low): 0.979
- normalized growth (locus YDR150W, strain NUM1, active compounds read low): 0.916
- normalized growth (locus YEL061C, strain CIN8, active compounds read low): 1.02
- normalized growth (locus YGR078C, strain PAC10, active compounds read low): 1.01
- normalized growth [26]: 0.868
- normalized growth (locus YHR087W, strain rtc3, active compounds read low): 1.02
- normalized growth (locus YJL187C, strain SWE1, active compounds read low): 1.03
- normalized growth (locus YJR043C, strain POL32, active compounds read low): 0.959
- normalized growth [72]: 0.982
- normalized growth (locus YKL190W, strain CNB1, active compounds read low): 1.01
- normalized growth (locus YLR039C, strain RIC1, active compounds read low): 1.01
- normalized growth (locus YLR058C, strain SHM2 (second series), active compounds read low): 1.01
- normalized growth (locus YLR085C, strain ARP6, active compounds read low): 0.973
- normalized growth (locus YLR262C, strain YPT6, active compounds read low): 0.972
- normalized growth (locus YML094W, strain GIM5, active compounds read low): 0.998
- normalized growth (locus YMR219W, strain ESC1, active compounds read low): 1.02
- normalized growth [73]: 0.978
- normalized growth [74]: 1.05
- normalized growth [75]: 1.02
- normalized growth (locus YNL298W, strain CLA4 (second series), active compounds read low): 0.969
- normalized growth (locus YNL322C, strain KRE1, active compounds read low): 1.02
- normalized growth (locus YNR030W, strain Alg12, active compounds read low): 0.978
- normalized growth (locus YOL006C, strain TOP1, active compounds read low): 1.05
- normalized growth (locus YPL055C, strain LGE1, active compounds read low): 1.08
- normalized growth [76]: 0.998
- normalized growth (locus YPR135W, strain CTF4, active compounds read low): 0.926

SMILES: COC(=S)Nc1cc(Cl)cc(Cl)c1
- normalized growth [1]: 0.938
- normalized growth [2]: 0.94
- normalized growth [3]: 0.935
- normalized growth [4]: 0.94
- normalized growth [5]: 0.935
- normalized growth [6]: 0.938
- normalized growth [7]: 0.939
- normalized growth [8]: 0.949
- normalized growth [9]: 0.943
- normalized growth [10]: 0.95
- normalized growth [11]: 0.702
- normalized growth [12]: 0.935
- normalized growth [13]: 0.959
- normalized growth [14]: 0.921
- normalized growth [15]: 0.685 (active)
- normalized growth [16]: 0.608 (active)
- normalized growth [17]: 0.559 (active)
- normalized growth [18]: 0.912
- normalized growth [19]: 0.919
- normalized growth [20]: 0.941
- normalized growth [21]: 0.828
- normalized growth [22]: 0.966
- normalized growth [23]: 0.662 (active)
- normalized growth [24]: 0.698
- normalized growth [25]: 0.452 (active)
- normalized growth [26]: 0.577 (active)
- normalized growth [27]: 0.499 (active)
- normalized growth [28]: 0.633
- normalized growth [29]: 0.659
- normalized growth [30]: 0.929
- normalized growth [31]: 0.584
- normalized growth [32]: 0.935
- normalized growth [33]: 0.679 (active)
- normalized growth [34]: 0.925
- normalized growth [35]: 0.653
- normalized growth [36]: 0.604
- normalized growth [37]: 0.816
- normalized growth [38]: 0.704 (active)
- normalized growth [39]: 0.762
- normalized growth [40]: 0.919
- normalized growth [41]: 0.697 (active)
- normalized growth [42]: 0.458 (active)
- normalized growth [43]: 0.742
- normalized growth [44]: 0.569 (active)
- normalized growth [45]: 0.644 (active)
- normalized growth [46]: 0.935
- normalized growth [47]: 0.747 (active)
- normalized growth [48]: 0.932
- normalized growth [49]: 0.936
- normalized growth [50]: 0.727
- normalized growth [51]: 0.934
- normalized growth [52]: 0.544 (active)
- normalized growth [53]: 0.927
- normalized growth [54]: 0.933
- normalized growth [55]: 0.599 (active)
- normalized growth [56]: 0.923
- normalized growth [57]: 0.648 (active)
- normalized growth [58]: 0.719
- normalized growth [59]: 0.746
- normalized growth [60]: 0.585
- normalized growth [61]: 0.929
- normalized growth [62]: 0.564 (active)
- normalized growth [63]: 0.588 (active)
- normalized growth [64]: 0.567 (active)
- normalized growth [65]: 0.935
- normalized growth [66]: 0.627 (active)
- normalized growth [67]: 0.936
- normalized growth [68]: 0.927
- normalized growth [69]: 0.96
- normalized growth [70]: 0.936
- normalized growth [71]: 0.913
